Assay results as given in PubChem BioAssay AID624300 (Southern Research Specialized Biocontainment Screening …, 2012).
The whole screen tested about 2,400 compounds, of which about 360 (15%) were called active. A selection follows. Results with a measured potency or affinity are listed apart. Values without a mark were called inactive.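 Rule for the calls: active = viability falls under 70% at one or more tested concentrations, taken as toxicity; inactive = viability stays over 70% at every dose.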

Test: HeLa cell cytotoxicity, dose response, cytotoxicity control for MgcRacGAP inhibitor project (AID 624300);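 note: 100% = median of untreated control wells on the same plate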
Details: CellTiter-Glo luminescence, 24 h; series mostly up to 100 µM; viability: at the top concentration

SMILES | viability
COc1ccc(NC2CCCN(C(=O)C3(C)CCCCC3)C2)cc1 (stereo not drawn) | 100%
COc1cc(CN2CCN(C(=O)c3cccc4ccccc34)CC2)cc(OC)c1OC | 96.3%
O=C(N/C(=C\c1ccc(O)cc1)C(=O)N1CCCCC1)c1ccccc1 | 102%
S=c1[nH]nc(-c2ccncc2)n1/N=C/C=C/c1ccccc1 | 109%
COc1cccc(OC)c1OCCCN1CCOCC1 | 103%
CCOC(=O)c1[nH]c2ccccc2c1NC(=S)Nc1ccccc1 | 103%
CCC(=O)Nc1ccc(Nc2ccccc2)cc1 | 118%
COc1cccc2[nH]c(C(=O)NN)c(N)c12 | 90.4%
CC1CN(CCOCCOc2ccccc2-c2ccccc2)CC(C)O1 (stereo not drawn) | 87.1%
O=C1C(Cl)=C(NC(=O)c2ccccc2)C(=O)C(Cl)=C1NC(=O)c1ccccc1 | 106%
O=C1c2ccccc2NC(c2ccc(O)cc2)N1/N=C/c1ccc(O)cc1 (stereo not drawn) | 100%
COc1ccc(NC2CCCN(C(=O)c3ccccc3C(F)(F)F)C2)cc1 (stereo not drawn) | 94.8%
COC(=O)c1cc(NCc2c(F)cccc2Cl)ccc1N1CCOCC1 | 106%
CCOC(=O)c1[nH]c2ccc(OC)cc2c1NC(=O)c1ccccc1C(=O)O | 83.2%
COc1ccc2[nH]c3c(=O)n(CCCCC(=O)N4CCC(C(N)=O)CC4)c(=S)[nH]c3c2c1 | 109%
COc1ccc2[nH]c3c(=O)n(Cc4ccc(C(=O)N5CCC(C(N)=O)CC5)cc4)c(=S)[nH]c3c2c1 | 80.8%
COc1ccc(C=Nc2ccc3[nH]ncc3c2)c(O)c1 | 101%
CCOC(=O)C1CCN(C2=NC(=O)/C(=C/c3ccc(O)cc3)S2)CC1 | 96.4%
c1ccc(-c2ccccc2OCCOCCN2CCOCC2)cc1 | 85.7%
COc1cc(NC(C)CCCNC(C)C)c2ncccc2c1OC (stereo not drawn) | 93.5%
C=CCc1cc(OC)ccc1OCCN1CC(C)OC(C)C1 (stereo not drawn) | 95.6%
Cc1cc(O)ccc1NC(=O)c1ccccc1 | 94%
O=C(Cc1coc2cc(O)ccc12)N1CCN(S(=O)(=O)c2ccc(Br)cc2)CC1 | 90.8%

SMILES | viability
S=C(NCCN1CCOCC1)Nc1ccc(Nc2ccccc2)cc1 | 97.8%
COc1ccc(CN2CCN(Cc3ccccc3F)CC2)c(OC)c1 | 92.1%
CCN(Cc1ccccc1)C1CCN(Cc2ccc(SC)cc2)CC1 | 97.6%
CC1CCCCN1CC(=O)Nc1ccc(N2CCCCCC2)cc1 (stereo not drawn) | 105%
CC(=O)N1CCN(c2ccc(NCc3cccs3)cc2)CC1 | 104%
Oc1ccc(/C=N/NC(=S)N2CCOCC2)cc1 | 107%
Cc1c(NC(=S)N/N=C/c2ccc(O)cc2)c(=O)n(-c2ccccc2)n1C | 90.6%
COc1cc(CN2CCN(C(=O)CC(C)C)CC2)cc(OC)c1O | 91.8%
O=C(O)CCCNC(=O)/C=C/c1ccco1 | 103%
O=C(/C=C\c1ccco1)c1ccc(NC(=O)c2ccco2)cc1 | 101%
CCCN1C(=O)S/C(=C/c2ccc(N3CCOCC3)o2)C1=O | 85%
O=C(O)CCCN1C(=O)/C(=C\c2ccco2)SC1=S | 94%
CCn1c(=S)[nH]c2c(=O)n(C)c(=O)n(C)c21 | 90.8%
COc1cc(/C=N/NC(=O)CCN2CCN(C(c3ccccc3)c3ccccc3)CC2)ccc1O | 106%
COc1ccc2cc(OCC(=O)NNC(=O)Nc3ccc(C(C)=O)cc3)ccc2c1 | 106%
COc1cc(/C=N/NC(=O)C(=O)Nc2ccccn2)ccc1O | 105%
O=[N+]([O-])c1cc(Br)c(O)c(C=Nc2ccc(N3CCOCC3)cc2)c1 | 95.3%
CN(C)c1ccc(NS(=O)(=O)c2cc(Cl)ccc2Cl)cc1 | 104%
CCOC(=O)N1CCC(N2CCN(S(=O)(=O)c3ccc4ccccc4c3)CC2)CC1 | 97.3%
Nc1ccc2c(c1)Cc1cc(N)c(Br)cc1-2 | 99.7%
COc1cc(-c2cc(-c3ccc(F)cc3)nc(N)c2C#N)ccc1O | 105%
COc1cc(-c2cc(C(=O)O)c3c(OC)c(OC)c(OC)cc3n2)ccc1O | 104%
O=C1CC(c2ccccc2)CC(O)=C1C=Nc1ccc(O)cc1 (stereo not drawn) | 105%

SMILES | viability
S=c1[nH]nc2sc3ccccc3n12 | 90.2%
Oc1ccc(N2CCN(c3ccnc4cc(Cl)ccc34)CC2)cc1 | 82.4%
O=C(O)c1c2c(nc3ccccc13)/C(=C/c1ccc(O)cc1)CCC2 | 89.2%
COc1cc(/C=N/NC(=O)CNC(=O)c2ccc3c(c2)OCCO3)ccc1O | 112%
COc1cc(/C=N/NC(=O)c2cccc([N+](=O)[O-])c2)ccc1O | 96.9%
COc1cc(/C=N/NC(=O)c2ccccc2)ccc1O | 82.1%
COc1cc(/C=N/NC(=O)CCc2ccccc2)ccc1O | 97.8%
COc1cc(/C=N/NC(=S)Nc2cccc(C(=O)O)c2)ccc1O | 102%
COc1cc(/C=N/NC(=O)CCn2nnc3ccccc32)ccc1O | 105%
COc1cc(/C=N/NC(=O)CN(Cc2ccco2)S(=O)(=O)c2ccccc2)ccc1O | 88.9%
COc1ccc(NS(=O)(=O)c2cccc(C(=O)NN=Cc3ccc(O)c(OC)c3)c2)cc1 | 98.1%
COc1cc(CN2CCC(C(=O)N3CCN(c4ccccc4F)CC3)CC2)ccc1O | 96.1%
COc1cc(/C=C/C(=O)OCC(=O)Nc2c(C)n(C)n(-c3ccccc3)c2=O)ccc1O | 100%
Oc1ccc(Cl)cc1N=Cc1sc2ccccc2c1Cl | 96.4%
COCc1cc(C)nc(OCC(=O)N/N=C/c2ccc(O)cc2)c1C#N | 93.9%
O=C(Cc1cccs1)N/N=C\c1ccc(O)cc1 | 101%
COCCNC(=O)COc1ccc(Nc2ccccc2)cc1 | 97.8%
COc1ccc(N2CCN(c3ncccc3C#N)CC2)cc1 | 101%
COc1cc(/C=C/C(=O)OCC(=O)NNC(=O)c2cc(Cl)ccc2OC)ccc1O | 98.7%
C=CCN1C(=O)CSC1=Nc1ccc(O)cc1 | 114%
COc1ccc(N2CCN(CC(=O)N3c4ccccc4CC3C)CC2)cc1 (stereo not drawn) | 94.6%
Cc1[nH]c2ccccc2c1N=Nc1c(C)n(C)n(-c2ccccc2)c1=O | 91.2%
COc1ccc(NC(=O)c2ccc(NC(=O)CN3CCN(c4ccc(O)cc4)CC3)cc2)cc1 | 97.1%

SMILES | viability
COc1ccc(NC2CCCN(C(=O)CCc3ccccc3F)C2)cc1 (stereo not drawn) | 102%
COC(=O)CCNCCSc1nnc(-c2ccco2)n1Cc1ccccc1 | 100%
CCOC(=O)c1sc(/N=C/c2ccc(O)cc2O)cc1C | 99%
COc1cc(/C=N/NC(=O)c2nc(-c3ccccc3)n(-c3ccccc3)n2)ccc1O | 99.1%
COc1cc(/C=N/NC(=O)c2ccc(=O)[nH]n2)ccc1O | 110%
COc1ccc(-c2ncc3ccccn23)cc1OC | 91.5%
COc1cccc(-c2ncc3ccccn23)c1 | 80.1%
CS(=O)(=O)C1=NSC2=NC(=O)/C(=C\c3ccc(OC(=O)c4ccco4)c(Br)c3)C(=N)N21 | 103%
CC(=O)Nc1ccc(S(=O)(=O)Nc2nc3ccccc3nc2Nc2ccc(C(=O)O)c(O)c2)cc1 | 104%
C[C@@H]1O[C@@H](OC[C@H]2O[C@@H](Oc3cc(O)c4c(=O)cc(-c5ccc(O)c(O)c5)oc4c3)[C@H](O)[C@@H](O)[C@@H]2O)[C@H](O)[C@H](O)[C@H]1O | 103%
C=CC[n+]1c(/C=C/c2ccc(OC(C)=O)c(OC)c2)ccc2ccccc21 | 101%
CC/C(=C\c1ccc(N(C)C)cc1)c1ccncc1 | 92.7%
CN(C)c1ccc(/C=N/O)cc1 | 94.3%
Nc1cc(Cc2ccccc2)ccc1O | 95.1%
N#Cc1ccc(OCC(=O)Nc2ccc(N3CCCC3)cc2)cc1 | 94.7%
O=C(Nc1ccc(N2CCCCC2)cc1)c1ccccc1 | 84.1%
COc1cc(N=Nc2ccc(C(=O)N(C)C)cc2)c(C)cc1N | 88.4%
N#CC1(Nc2ccc3c4c(cccc24)CC3)CCCCC1 | 104%
Cc1cnc(NC(=O)C(C)N2CCN(C)CC2)s1 (stereo not drawn) | 100%
O=C(Nc1ccccc1Cl)Oc1ccc(-c2ccccc2)cc1 | 88.8%
Cc1cc(NC(=O)CN2CCC(C)CC2)no1 | 101%
COc1ccccc1NS(=O)(=O)c1ccc(C)c(C(=O)N2CCN(c3ccc(O)cc3)CC2)c1 | 104%
Cc1ccc(C2C=NN(c3ccccc3)C2=O)cc1 (stereo not drawn) | 93.7%

SMILES | viability
C=CCn1c(=O)/c(=C/c2ccc(O)cc2)s/c1=C(/C#N)c1nnc2n1CCCCC2 | 96%
COc1ccc(NC2CCCN(C(=O)CCc3scnc3C)C2)cc1 (stereo not drawn) | 99.4%
COc1cc(N)c2ncccc2c1SC | 92.9%
COc1cc(N)c2ncccc2c1OC | 97.3%
COc1ccccc1N1CCN(/N=C/c2ccc(O)cc2O)CC1 | 102%
COc1ccc(Br)cc1CN(C)CC(=O)NCCc1ccccc1 | 93.4%
COc1ccc(CNCc2cccc(OC)c2OC)cc1Br | 96%
COc1ccc(Br)cc1CNc1ccc(O)cc1 | 104%
COc1ccc(CN2CCN(Cc3ccc(Br)cc3)CC2)c(OC)c1OC | 85%
Oc1ccc(/C=N/NC(=S)NCc2ccco2)cc1 | 93.7%
CCN(CC)c1ccc(/C=N/N2CCOCC2)cc1 | 100%
CCNc1nc(NCC)nc(N/N=C/c2ccc(O)c(O)c2)n1 | 95.7%
COc1ccc(NC(=O)NS(=O)(=O)c2ccc(C)cc2)cc1OC | 86.5%
CCc1nnc(N/N=C/c2cc(Br)c(O)cc2O)n1N | 92.8%
COc1cc(/C=C/C(=O)OCC(=O)NCc2ccc(F)cc2)ccc1O | 109%
CCN(CC)c1ccc(Nc2nc(-c3cccnc3)cs2)cc1 | 101%
CCN(CC)c1ccc(NC(=O)c2ccc(Br)o2)cc1 | 93%
COc1ccc(N2CCC(CNC(=O)Nc3ccc(C)c(C)c3)C2)cc1 (stereo not drawn) | 96.6%
COc1cc(C(=O)N/N=C/c2ccc(OC)c(CN3CCN(c4ccc(F)cc4)CC3)c2)ccc1O | 101%
CC1=CC(c2ccccc2)NC(=S)N1 (stereo not drawn) | 98.5%
COc1ccc(NC(=O)C(C)N2CCN(C)CC2)cc1 (stereo not drawn) | 102%
COc1cc2c(cc1N)-c1ccc(N)cc1C2 | 83.6%
COc1ccc(NC2CCCN(C(=O)c3csc(C(C)C)n3)C2)cc1 (stereo not drawn) | 106%

SMILES | viability
CCOc1cc(/C=N/NC(=O)c2ccc(=O)n(C)c2)ccc1O | 103%
O=C(CNC(=O)c1ccncc1)N/N=C/c1ccc(O)cc1O | 88%
Cc1nonc1C(=O)N/N=C/c1ccc(O)cc1 | 87.1%
COc1cc(/C=N/NC(=O)C2=NNC(=O)C2C)ccc1O (stereo not drawn) | 101%
COc1cc(/C=N/NC(=O)c2nonc2C)ccc1O | 93.3%
COc1cc(/C=N/NC(=O)Cc2nnc(NC(=O)c3ccccc3)s2)ccc1O | 97.2%
CC(=O)Nc1ccc(S(=O)(=O)Nc2ccc(Nc3ccccc3)cc2)cc1 | 106%
CCn1c(C)nc2cc(C(=O)N/N=C/c3ccc(O)cc3)ccc21 | 113%
Cc1nn2cc(-c3ccc(N)cc3)nc2s1 | 101%
COc1cc(/C(C)=N/NC(=O)Cc2c(C)[nH][nH]c2=O)ccc1O | 99.8%
C=CCn1c(CNc2ccc(C)cc2)nnc1SCC(=O)N/N=C/c1ccc(O)cc1O | 89.8%
CC(C)Cn1c(-c2ccc(Br)o2)n[nH]c1=S | 97.4%
CCN(CC)CCNCC(=O)Nc1ccc(Oc2ccccc2)cc1 | 97.4%
CCC(=O)c1ccccc1OCCN1CCN(CC)CC1 | 89.8%
CN(C)c1ccc(Cc2ccc(N(C)C)cc2)cc1 | 95.3%
O=C1c2c([N+](=O)[O-])cc([N+](=O)[O-])cc2S(=O)N1Cc1ccccc1 (stereo not drawn) | 106%
COc1cc(/C=C/C(=O)OCC(=O)Nc2cccc(F)c2)ccc1O | 94.6%
O=[S@]1Oc2ccccc2-c2ccccc21 | 107%
